The sample as a whole holds a higher share of hits than the screen did.
Tb PYK inh – inhibitors of Trypanosoma brucei pyruvate kinase. Q57TT1. TbPYK enzyme, Kinase-Glo Plus ATP luminescence, 45 min. Potency, µM (highest dose often 76.8 µM), without a hit: top-dose activity, negative = inhibition, hits mostly inhibitors. 0.12% of 410,000 active; further: potency means the concentration at half of the fitted maximal effect; on the % scale 0 is the no-effect control and ±100 the full control effect; nearly all actives have a fitted effect of over 50% in size
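Luminescent Kinase-Glo Plus end-point after 45 min room-temperature reaction of T. brucei pyruvate kinase started with 130 uM ADP (final). Buffer TEA 50 mM pH 7.2 with KCl, MgCl2, BSA, Tween-20; titration-based qHTS with fitted concentration-effect curves.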
CHX counter – counter-screen hit for Shiga toxin inhibitors, cycloheximide. 12% of 300,000 active. cell reporter, cycloheximide protein synthesis inhibition counterscreen. max response, %. AID 2314; in the data active means max response mostly above about 13%, no sharp cut-off; inactive means mostly below about 14%; further: read at 38.3 µM for the half of the compounds with a filed dose; 0% is about no effect
FBPA Giardia inh – inhibitors of Giardia lamblia fructose-1,6-bisphosphate aldolase; Potency, µM (series often up to 59.6 µM), without a hit: top-dose activity, negative = inhibition, most hits filed as inhibitors; purified Giardia FBPA; 0.71% of 290,000 active; A8B2U2; further: potency means the concentration at half of the fitted maximal effect; on the % scale 0 is the no-effect control and ±100 the full control effect; nearly all actives have a fitted effect of over 55% in size
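40 nM FBPA preincubated 10 min at RT with compound (up to 57.5 uM final), then substrate plus GAPDH/TPI/NAD/arsenate coupling and diaphorase/resazurin added. Fluorescence read after 20 min at RT, 525/598 nm.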
Sm TGR block – blocks Schistosoma mansoni thioredoxin glutathione reductase; Q962Y6; purified TGR, DTNB reduction, TNB absorbance 405 nm; Potency, µM (highest dose often 114 µM), for the others: at the top dose activity change, negative = inhibition, actives largely listed as inhibitors; 3% of 360,000 active; further: potency means the concentration at half of the fitted maximal effect; on the % scale 0 is the no-effect control and ±100 the full control effect; nearly all actives have a fitted effect of over 60% in size
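TGR 20 nM + NADPH 100 uM (dispensed conc.), cpd preinc 15 min RT; start with NADPH (500 uM addition) then DTNB (15 mM addition). Kinetic TNB absorbance, 405 nm filter. Four-parameter Hill fit across titration.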
LmPK inh – inhibitors of Leishmania mexicana pyruvate kinase; purified LmPK, Kinase-Glo ATP luminescence, 1 h; 0.37% of 290,000 active; Potency, µM (top dose mostly 57.5 µM), for the others: top-dose activity change, negative = inhibition, hits mostly inhibitors; Q27686; AID 1721; further: potency means the concentration at half of the fitted maximal effect; on the % scale 0 is the no-effect control and ±100 the full control effect
Target sequence (Q27686 whole entry, looked up): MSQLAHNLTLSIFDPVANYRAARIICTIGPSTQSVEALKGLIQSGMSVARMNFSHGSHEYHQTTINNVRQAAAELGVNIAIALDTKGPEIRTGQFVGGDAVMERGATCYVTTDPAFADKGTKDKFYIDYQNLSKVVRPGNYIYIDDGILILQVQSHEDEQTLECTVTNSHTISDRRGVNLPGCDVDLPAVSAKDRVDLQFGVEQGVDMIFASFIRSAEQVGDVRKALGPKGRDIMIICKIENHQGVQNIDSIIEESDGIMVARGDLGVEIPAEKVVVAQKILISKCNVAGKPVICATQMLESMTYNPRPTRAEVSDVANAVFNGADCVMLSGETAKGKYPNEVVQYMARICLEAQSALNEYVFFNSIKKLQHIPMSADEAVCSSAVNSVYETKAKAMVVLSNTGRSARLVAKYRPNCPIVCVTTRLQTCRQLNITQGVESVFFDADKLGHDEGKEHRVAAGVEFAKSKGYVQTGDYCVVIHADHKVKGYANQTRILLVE
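0.1 nM LmPK, 0.5 mM PEP, 0.1 mM ADP; 50 mM imidazole pH 7.2, 7 mM MgCl2, 50 mM KCl; 1 h RT. Kinase-Glo luminescence readout, normalized to no-enzyme (full inhibition) and uninhibited wells.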
Shiga inhibitor – blocks Shiga toxin action in Vero cells | Vero cells, Shiga toxin protein synthesis inhibition reporter | inhibition, % at 38.7 µM | 9.2% of 290,000 active; in the data active means inhibition mostly above about 28%, no sharp cut-off; inactive means mostly below about 43%; further: 0% is about no effect
* hit, by the source's call; ? = inconclusive; · = not tested or not shown; + = active, no number; [ ] = dose if it differs, or a comment. Unless noted, the call rests on the fitted dose curve; in most records, active means well fitted curve in the direction sought with a large enough effect; inconclusive means small, poorly fitted or top-dose-only effect, or another doubt; inactive means no such curve, though single readings can be large; an effect the other way counts as inactive or inconclusive.

SMILES | Tb PYK inh | CHX counter | FBPA Giardia inh | Sm TGR block | LmPK inh | Shiga inhibitor
O=C(c1cc2nc(C3CC3)cc(C(F)F)n2n1)N1CCOCC1 | -16% | 10 | -1% | ? | -7% | 32*
CCc1nn(CC(=O)NCCc2ccc(Cl)cc2)c(=O)c2cc3ccccc3n12 | 1% | · | · | 0% | · | ·
CCOc1ccc(OCCCCN2CCCC2)cc1 | -13% | -2 | -13% | -13% | -6% | 33
O=[N+]([O-])c1c(Nc2ccccn2)cc(Cl)c2nonc12 | -2% | 1 | 0.45µM* | 0.89µM* | -9% | -2
O=C(CCC(=O)N1CC2CCCN2c2ccccc21)NCc1cccc(Cl)c1 (centres undefined) | 3% | · | · | -16% | · | ·
COC(=O)c1sc(NC(=O)COc2ccccc2)nc1C | -6% | 23* | 4% | -1% | -6% | 28
CCOc1ccc(C(=O)NCCc2csc(-c3cccc(C)c3)n2)cc1 | 0% | · | · | 3% | · | ·
CC1CCC(NC(=O)CCC(=O)N2CC(C)Oc3ccccc32)CC1 (centres undefined) | 0% | 15* | 15% | 8% | -1% | 21
Nc1c(NC(=O)CC[n+]2ccccc2)cccc1[N+](=O)[O-] | 0% | 46* | -4% | 5% | 3% | 96*
CC(=O)c1c(C)[nH]c(C2=NNC(=NCc3ccccc3)SC2)c1C | -19% | 15 | -20% | 11µM* | -6% | 23
COC(=O)C1=C(C)NC(C)=C(C(=O)NCCCN2CCC(c3ccccc3)(c3ccccc3)CC2)C1c1ccc([N+](=O)[O-])cc1 (centres undefined) | · | -8 | -7% | · | · | -13
O=S(=O)(c1ccc(Br)cc1)c1cnc2ccccc2n1 | 1% | 8 | 1% | 14µM* | -10% | -6
CC(C)[C@H](NC(=O)[C@H](CC(=O)O)NC(=O)[C@H](Cc1ccccc1)NC(=O)[C@@H](C)NC(=O)[C@@H](N)Cc1ccc(O)cc1)C(=O)N[C@H](C(=O)NCC(N)=O)C(C)C | · | -1 | 0% | · | · | 11
COc1ccc(C(C)=O)cc1CSc1nnnn1-c1ccc(O)cc1 | 1% | 1 | 2% | 7.1µM* | 13% | -6
C=CCc1ccc(OCCn2cccc2C=O)c(OC)c1 | 3% | 49* | -7% | -27% | 2% | 116*
Cc1ccccc1C(=O)NNC(=S)Nc1cccc(C(F)(F)F)c1 | -8% | 28* | 17% | -18% | -5% | 27
CCCN(CCC)C(=O)c1cc([N+](=O)[O-])cc2c1-c1ccc([N+](=O)[O-])cc1C2=C(C#N)C#N | -6% | -2 | ? | 5µM* | 1% | -1
CCN1C(=O)c2ccc(C(=O)Nc3cccc(C(=O)O)c3)cc2C1=O | -9% | 20* | 13% | 0% | -9% | 48*
COc1ccccc1NC(=O)Nc1ccc2c(c1)CCC2 | -11% | 53* | · | 5% | -14% | 65*
COc1ccc(C(=O)n2nnc3ccccc32)cc1Br | -4% | 0 | -14% | ? | -11% | 8
Cc1nn(-c2ccc(Cl)c(Cl)c2)c(=O)c2ccccc12 | -4% | -5 | · | 5% | -4% | 12
CCc1ccc2nc(N3CCN(C)CC3)c(C#N)cc2c1 | 0% | 22* | -5% | 11% | 1% | 17*
O=C(CCc1nnc(Cc2ccc(-c3ccccc3)cc2)o1)N1CCCC1 | 2% | -3 | 1% | 0% | 2% | -17
CN(C)CCNC(=O)Cn1ccc2cc(S(=O)(=O)N3CCCCC3)ccc21 | -3% | -4 | 9% | -23% | 8% | -7
Cc1cc(C)n(-c2cc(C(C)(C)C)nc3c(-c4ccc(Cl)cc4)cnn23)n1 | -2% | 29* | 0% | 17% | 2% | 64*
SMILES | Tb PYK inh | CHX counter | FBPA Giardia inh | Sm TGR block | LmPK inh | Shiga inhibitor
CS(=O)(=O)c1ccc2nc(NC(=O)c3cccc(NS(=O)(=O)c4ccc(F)c(F)c4)c3)sc2c1 | -2% | 19* | 0% | -4% | -4% | 35
CCOC(=O)CN1c2ccccc2NC(=O)CC1C (centres undefined) | -8% | -1 | 0% | 32µM* | 1% | -8
COc1ccc(-c2csc(-c3ccc(O)cc3)n2)cc1 | -7% | 52* | 23% | 7% | 9% | 73*
O=C(COc1ccc(F)cc1)NCc1ccc2c(c1)CCN2C(=O)c1ccccc1 | -4% | · | · | -2% | · | ·
COc1ccccc1-c1noc(-c2cc(OC)c(OC)c(OC)c2)n1 | -17% | -2 | -6% | -1% | -2% | 4
Cc1cc(C(=O)COC(=O)c2ccc[nH]c2=O)c(C)n1-c1ccccc1F | 0% | 1 | 4% | 11% | 6% | -19
COc1ccccc1Nc1nc(-c2ccc(F)cc2)c2c(n1)-c1ccccc1OC2 | 11% | · | · | 6% | · | ·
Cc1c(C(=O)N(Cc2nccn2C)C(C)C)oc2c(F)cccc12 | -3% | 18 | · | -8% | 1% | 2
COc1ccc(C(=O)OCC(=O)Nc2ccc(OC)c(S(=O)(=O)N3CCCCC3)c2)cc1[N+](=O)[O-] | 4% | · | · | -15% | · | ·
COc1cc2c(=O)n(CCC(=O)NCC3CCCO3)c(=O)n(CC(=O)Nc3ccc(F)cc3)c2cc1OC (centres undefined) | -4% | -6 | 3% | -20% | 5% | 15
CCN(c1ccc(OC)cc1)S(=O)(=O)c1ccc2c(c1)NC(=O)CS2 | 0% | 34* | · | -14% | 3% | 27
COc1ccc(OCc2cc(C(=O)N3CCC(c4ccccc4)CC3)no2)c(Cl)c1 | -2% | 78* | · | 3% | -3% | 106*
O=C(CNC1=NCCC1)c1ccc(Cl)cc1 | -1% | -2 | ? | -11% | 5% | -4
Cc1ccsc1C1NC(=O)c2c(sc3c2CCCC3)N1 (centres undefined) | -14% | 28* | -22% | 35µM* | -3% | +
COc1ccc(NC(=O)CC2CC3CCC2C3)cn1 (centres undefined) | 5% | 20* | 2% | 42% | -2% | 60
COc1ccc(OCC(=O)Nc2nc3ccccc3[nH]2)cc1 | -3% | 22* | -9% | 6% | -5% | 38*
O=C(CNc1ccc(Oc2ccccc2)cc1)N1CCOCC1 | -11% | 12* | -29% | 2% | -7% | 36*
O=C(CCSc1ccccc1)NCCSCc1ccco1 | -8% | 11* | -5% | -36% | 1% | 7
Cc1ccc2cc(CN(CCN3CCOCC3)Cc3nnnn3Cc3ccco3)c(=O)[nH]c2c1C | 4% | -5 | ? | 35µM* | 3% | 3
CC(C)NC(=O)CCn1c(SCc2c(F)cccc2Cl)nc2c(sc3ccccc32)c1=O | 0% | · | · | 8% | · | ·
Cc1ccc(CSc2nnc(-c3cccs3)n2C)cc1 | -17% | 18 | -2% | 1% | 3% | 31
CC1(OC(=O)CCc2ccccc2)C(=O)C=C2C=C(c3ccc(C#N)cc3)N(Cc3ccco3)C=C2C1=O (centres undefined) | 1% | 10 | -1%[12.9 µM] | 35µM* | -3%[11.5 µM] | 37

High-throughput results (PubChem)
